Screening results as filed in PubChem BioAssay.
Only some compounds are listed: those with a hit (about 7.3% of all), similar ones and a draw of the others.
Rab9 prom act – Rab9 promoter activation. AID 485297. Potency, µM (series often up to 9.22 µM), inactives show top-dose activation, negative = inhibition, hits mostly activators. Huh7 Rab9 promoter-luciferase reporter, luminescence, 24 h. 320,000 tested, 2.8% active; note: % of control where 0% means no effect; nearly all actives have a fitted effect of over 60% in size
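Luminescence from Amplite-detected luciferase (10 minutes, ambient) reports Rab9 promoter activation. Before that, stable Rab9-luciferase Huh7 cells (1500/well, reduced-serum OP-MEM I plus 10% FBS) were exposed to compound for 24 hours at 37C.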
FLuc modulator – inhibits or activates purified firefly luciferase, miR-21 counter-screen. P08659. purified FLuc, Km substrates, luminescence inhibition. Potency, µM (titrated, usually from 57.5 µM), inactives show at the top dose activity change, negative = inhibition, actives largely listed as inhibitors. 360,000 tested, 6.9% active;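 note: plate controls were vehicle for no effect and reference inhibitor for full effect; nearly all actives have a fitted effect of over 55% in size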
Target sequence (P08659 whole entry, looked up): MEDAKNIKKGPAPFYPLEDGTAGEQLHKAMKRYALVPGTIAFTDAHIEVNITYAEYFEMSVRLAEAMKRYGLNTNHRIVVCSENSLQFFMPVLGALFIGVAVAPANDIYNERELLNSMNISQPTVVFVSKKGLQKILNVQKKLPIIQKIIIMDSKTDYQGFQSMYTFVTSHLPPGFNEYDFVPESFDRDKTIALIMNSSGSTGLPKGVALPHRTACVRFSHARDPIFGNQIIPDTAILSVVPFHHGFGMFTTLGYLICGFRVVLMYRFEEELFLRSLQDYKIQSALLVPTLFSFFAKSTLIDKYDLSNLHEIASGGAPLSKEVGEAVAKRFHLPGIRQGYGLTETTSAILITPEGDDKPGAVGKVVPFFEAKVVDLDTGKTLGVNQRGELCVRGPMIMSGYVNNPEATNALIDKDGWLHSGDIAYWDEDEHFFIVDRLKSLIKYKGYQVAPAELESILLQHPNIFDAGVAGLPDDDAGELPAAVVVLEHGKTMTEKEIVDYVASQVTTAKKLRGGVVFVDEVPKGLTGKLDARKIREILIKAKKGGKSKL
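Purified P. pyralis luciferase (10nM final) with 10uM D-luciferin and 10uM ATP (Km levels) in 50mM Tris acetate pH 7.5, 10mM Mg acetate, 0.01% Tween-20, 0.05% BSA; qHTS 6-point titration, ~60 µM downward; luminescence read.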
ELG1 genotox – inducers of genotoxicity in HEK293T ELG1-luciferase cells | HEK293T ELG1-luciferase reporter, luminescence, 16 h | Potency, µM (top dose mostly 46 µM), inactives show at the highest dose activity change, positive = activation, most hits filed as activators | 330,000 tested, 1.3% active | AID 504466; note: % of control where 0% means no effect; nearly all actives have a fitted effect of over 60% in size
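Screening used a luciferase reporter fused to human ELG1 in HEK293T cells. Luminescence was read on a CCD plate imager after 16 hr exposure and 30 min ONE-Glo incubation.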
Luc counter – counter-screen: inhibitors of Kinase-Glo firefly luciferase | 200,000 tested, 0.28% active | Kinase-Glo luciferase, ATP luminescence, 8 min | Q27757 | AID 1379 | Potency, µM (series often up to 38.3 µM), inactives show top-dose activity change, negative = inhibition, actives largely listed as inhibitors; note: % is set by controls: 0 for no effect and ±100 for the full control effect; nearly all actives have a fitted effect of over 60% in size
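Inhibition of Kinase-Glo luciferase light generation was assessed at 10 uM ATP in pH 7.2 imidazole buffer, with luminescence measured after eight minutes at ambient temperature.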
NPC1 prom act – activators of NPC1 promoter | 320,000 tested, 2.4% active | Potency, µM (titrated, usually from 9.22 µM), inactives show at the top dose activation, most hits filed as activators | Huh7 NPC1 promoter luciferase reporter, 24 h; note: % of control where 0% means no effect; nearly all actives have a fitted effect of over 60% in size
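In 1536-well qHTS, Huh7 cells harboring an NPC1 promoter–luciferase construct received compound for 24 h; activation was quantified by luminescence following luciferase reagent addition.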
SMN2 splice up – enhancers of SMN2 splice variant expression; HEK293 SMN2-luciferase splicing reporter, luminescence, 30-36 h; Potency, µM (highest dose often 46.1 µM), inactives show top-dose activity change, positive = activation, hits mostly activators; 210,000 tested, 2.8% active; note: % of control where 0% means no effect; nearly all actives have a fitted effect of over 55% in size
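qHTS luciferase splicing reporter: luminescence rises when SMN2 exon 7 is included in transfected HEK293 cells. Compound exposure lasted 30-36 h at 37C, with 4.5 mM final sodium butyrate as control, followed by a ONE-Glo read.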
The depositor's hits bear a star; ? = inconclusive; · = no result given; [ ] = dose if it differs, or a comment. Calls come from the whole dose curve; as a rule, active = well fitted curve in the direction sought with a large enough effect; inconclusive = small, poorly fitted or top-dose-only effect, or another doubt; inactive = no such curve, though single readings can be large; an effect the other way counts as inactive or inconclusive. Potency is the fitted concentration of half-maximal effect.

SMILES	Rab9 prom act	FLuc modulator	ELG1 genotox	Luc counter	NPC1 prom act	SMN2 splice up
CCN1CCN(c2csc3ccc(C)cc3c2=O)CC1	·	12µM*	·	·	·	·
COc1ccccc1NC(=O)CSCc1cc(=O)c2cccc(Cl)c2[nH]1	·	1.9%	·	·	·	·
COc1ccc(-c2c(C)c3ccc(OCC(C)=O)cc3oc2=O)cc1	2.24µM*	23.9µM*	-5.7%	-1.0%	2.82µM*	?
CCOc1ccc(CCNC(=O)CN2CCN(Cc3ccc(Cl)cc3)C2=O)cc1OCC	·	-2.1%	·	·	·	-42.5%
CC(=O)NC(Cc1c[nH]c2ccccc12)C(=O)OCC(=O)Nc1cc(C)on1 (stereo not drawn)	-5.0%	-1.4%	-0.7%	5.1%	2.2%	-11.9%
O=C(O)CCCc1ccc2c(c1)CCc1ccccc1-2	-0.7%	4.26µM*	9.7%	·	-1.0%	·
O=C(Nc1ccc(CN2CCOCC2)cc1)c1ccc(Cl)cc1	?	16.9µM*	?	·	?	·
COc1ccc(-c2cn3nc(N4CCCC(C(=O)NCc5ccccc5Cl)C4)sc3n2)cc1 (stereo not drawn)	·	9.53µM*	·	·	·	·
CCn1c(COc2ccccc2)nc2ccccc21	1.7%	?	21.0%	-5.1%	1.6%	2.7%
CCn1c(C(=O)N2CCCC(C(=O)N3CCN(c4cc(C)ccc4C)CC3)C2)cc2sccc21 (stereo not drawn)	·	-15.9%	·	·	·	-42.7%
O=C(NC(=S)Nc1cccc(Cl)c1N1CCCCC1)c1ccco1	0.9%	6.9%	-0.3%	0.4%	-3.8%	-17.5%
CC(=O)c1cccc(OCc2cc(C(=O)N3CCSCC3)no2)c1	3.16µM*	10.7µM*	9.2µM*	·	?	·
CC1(c2ccc(OC(F)F)cc2)NC(=O)N(CC(=O)Nc2ccccc2)C1=O (stereo not drawn)	3.1%	-8.0%	8.0%	·	-2.6%	·
COc1cccc(-c2nc(CCl)cs2)c1	5.6%	26.9µM*	1.2%	-6.0%	-4.8%	-8.4%
N#Cc1cccc(NC(=O)COC(=O)c2cc(S(=O)(=O)Nc3ccccc3Cl)ccc2O)c1	·	·	-3.0%	·	·	·
CC1=C(C(=O)NCc2ccccc2F)C2(CCCCC2)OC1=O	·	2.7%	·	·	·	·
CCc1ccc(NC(=O)Cn2c(=O)n(CC3CCCO3)c(=O)c3cc(OC)c(OC)cc32)cc1 (stereo not drawn)	·	2.2%	·	·	·	2.1%
COc1ccc(NC(=S)N2CCC(c3ccc(C)cc3)C2)cc1 (stereo not drawn)	5.3%	?	6.5%	·	-1.1%	·
COc1cc(OC)cc(-c2nnc(SCC(=O)Nc3cccc(C(=O)O)c3)s2)c1	15.4%	15.1µM*	-2.8%	-4.1%	3.8%	8.0%
CCn1c(CNC(=O)c2ccc(OC)cc2)nnc1SCC(=O)Nc1ccc(F)cc1	·	-6.4%	·	·	·	-2.8%
O=C(O)c1cc(N=Nc2c(O)ccc3ccccc23)cc(C(=O)O)c1	-3.0%	?	0.2%	-13.1%	-0.2%	-9.4%
O=C(N[C@@H](Cc1c[nH]c2ccccc12)C(=O)O)c1ccc(Cl)cc1	11.6%	16.9µM*	-4.0%	2.3%	-1.4%	6.3%
CCc1nnc(NC(=O)c2ccc(-c3ccccc3F)o2)s1	24.9%	-14.2%	?	0.6%	24.6%	21.1%
COc1ccc(Cn2c(C3CC3)nc3ccc(NC(=O)c4ccco4)cc3c2=O)cc1	21.5%	15.1µM*	?	-3.0%	3.16µM*	?
O=c1/c(=C/c2ccccn2)sc2nc3ccccc3n12	?	0.135µM*	0.82µM*	12.6µM*	?	12.6µM*
SMILES	Rab9 prom act	FLuc modulator	ELG1 genotox	Luc counter	NPC1 prom act	SMN2 splice up
O=C(NC(=S)Nc1cccc2c(O)cccc12)c1ccco1	17.3%	21.3µM*	0.0%	·	9.2%	·
COC(=O)C(C)Sc1ncnc2c1nnn2-c1ccc(F)cc1 (stereo not drawn)	29.4%	8.49µM*	?	-9.8%	?	-2.2%
C[C@]12C[C@H](O)CC(CO)(CO)C1[C@H](O)C[C@@]13CC4[C@@H](CC12)[C@@]4(C)C3 (stereo partly drawn)	·	·	·	1.7%	·	2.5%
CC(C)CNC(=O)C1CCN(Cc2ccc(OCc3ccccc3)cc2)CC1	?	16.9µM*	9.7%	-1.6%	24.0%	?
COc1ccc(NC(=O)Nc2cc(C)ccc2F)cc1	2.82µM*	12µM*	23.1µM*	-12.0%	3.55µM*	?
CCC(=O)Nc1cccc(C(=O)Nc2nccs2)c1	11.3%	?	0.6%	1.0%	10.5%	·
COC(=O)c1c(C)[nH]c(C(C)=O)c1C	-0.6%	7.9%	0.0%	-8.1%	-1.0%	-24.0%
O=C(CCS(=O)(=O)c1ccccc1)Nc1cccc(-c2nc3ccccc3s2)c1	?	6.75µM*	?	-11.8%	?	-111.3%
O=C(OCC1CC(c2ccccc2)=NO1)c1ccco1 (stereo not drawn)	1.3%	7.57µM*	1.8%	·	-0.7%	·
COc1cccc(NC(=O)COC(=O)c2c(F)cccc2F)c1	-2.8%	10.7µM*	2.5%	-0.3%	-2.3%	13.8%
O=C(Nc1ccc(NC(=O)c2ccccn2)cc1)C(=O)Nc1ccc2c(c1)OCCO2	14.5%	0.4%	10.3%	1.1%	11.5%	?
CCOC(=O)c1sc(=NC(=O)c2ccc(S(=O)(=O)N(C)c3ccccc3)cc2)n(C)c1C	-1.8%	-0.5%	-8.9%	-5.4%	-2.2%	-9.2%
CCc1ccc2nc(N3CCN(C(=O)C4CC4)CC3)sc2c1	·	15.1µM*	·	·	·	·
CCc1noc(C)c1C(=O)NCCc1ccc(F)cc1	-2.4%	1.8%	0.3%	·	-1.3%	·
CCCCCC(=O)Nc1cccc(C2=NOC3(C2)C[C@@H](C(N)=O)N(C(=O)c2cc([N+](=O)[O-])cc([N+](=O)[O-])c2C)C3)c1 (stereo partly drawn)	-4.0%	-17.0%	-1.4%	·	-4.9%	·
Cc1ccc(NC(=O)c2ccc([N+](=O)[O-])cc2Cl)nc1	2.82µM*	12µM*	?	-3.6%	2.51µM*	5.01µM*
COc1ccc(NC(=O)C(NC(=O)C2CCC(C)CC2)C(C)C)cc1 (stereo not drawn)	·	-1.1%	·	·	·	4.6%
Cc1ccc(C(=O)/C=C\NCc2ccccc2)cc1	?	10.7µM*	13.9%	-0.8%	?	?
COc1ccc2c(c1)[nH]c1c(=O)n(Cc3ccco3)cnc12	?	-14.0%	18.4µM*	3.4%	?	?
COc1cccc(/C=N/NC(=O)CCn2c3ccccc3c3ccccc32)c1	-2.2%	-1.4%	1.3%	0.6%	0.0%	2.2%
C/C(=N\NC(=O)c1ccc(Cl)cc1)c1cccs1	0.316µM*	2.69µM*	2.31µM*	-16.8%	0.562µM*	3.55µM*
O=C(NCc1ccco1)c1cc(-c2ccc(Cl)cc2)on1	?	-10.9%	15.9%	0.1%	3.16µM*	-10.9%
CC(=O)Nc1cccc(-c2nc3ccccc3c(=O)o2)c1	-3.5%	-6.7%	0.0%	-1.9%	-0.5%	-4.9%
CSc1ncc2c(n1)-c1ccccc1N(Cc1ccc(Cl)cc1)S2(=O)=O	·	0.0%	·	·	·	·
